{
  "source": "PubChem BioAssay AID651899",
  "about": "(Broad Institute, 2012)",
  "note": "Measured potencies and affinities stand elsewhere. The source made the active and inactive calls. How the calls were made is not given here.",
  "data": [
    {"experiment": "HEK293 cell viability loss – plate reader, cherry-pick, cytotoxicity control, dose response (AID 651899);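 further: cells exposed to compound for 48 hours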", "details": "series mostly up to 26 µM", "values": [
      {"smiles": "COC(=O)C[C@@H]1C[C@@H]2c3cc(NC(=O)c4cccnc4)ccc3O[C@@H]2[C@@H](CO)O1", "outcome": "inactive"},
      {"smiles": "CC(=O)N1CC[C@@H]2[C@@H](CO)N(C)c3ccc(-c4ccccc4)cc3[C@@H]21", "outcome": "inactive"},
      {"smiles": "CCC(Sc1nc2ccsc2c(=O)n1Cc1ccc(C(=O)O)cc1)C(=O)Nc1cccc(OC)c1", "note": "(stereo unspecified)", "outcome": "inactive"},
      {"smiles": "CN(Cc1ccccc1)C(=O)CCS(=O)(=O)c1ccc2c(c1)NC(=O)CS2", "outcome": "inactive"},
      {"smiles": "Cc1cccc(-n2c(SCC(=O)N(C)C3CCS(=O)(=O)C3)nc3ccccc3c2=O)c1C", "note": "(stereo unspecified)", "outcome": "inactive"},
      {"smiles": "Cc1cc(C)n(-c2ccc(C(=O)Nc3ccc4c(c3)OCO4)cc2)n1", "outcome": "inactive"},
      {"smiles": "CCN(CC)c1ccc2cc(C(=O)c3cccs3)c(=O)oc2c1", "outcome": "inactive"},
      {"smiles": "CCOc1ccc(C(=O)Nc2cc3c(cc2N2CCCC2)n(CC)c(=O)n3CC)cc1OCC", "outcome": "inactive"},
      {"smiles": "COc1ccc(C(C)NC(=O)Nc2ccc(C(C)=O)cc2)cc1OC", "note": "(stereo unspecified)", "outcome": "inactive"},
      {"smiles": "COc1cccc(NC(=O)CCC2CCN(C(=O)c3ccc(C(C)=O)s3)CC2)c1", "outcome": "inactive"},
      {"smiles": "O=C(CSc1nc2c(c(=O)n1-c1ccccc1)SCC2)N1CCN(c2ccccc2)CC1", "outcome": "inactive"},
      {"smiles": "O=C(C[C@@H]1C[C@@H]2c3cc(NC(=O)c4cccnc4)ccc3O[C@@H]2[C@@H](CO)O1)NCCc1ccccc1", "outcome": "inactive"},
      {"smiles": "COc1cc(/C=C/C(=O)Nc2cccnc2)cc(OC)c1OC", "outcome": "inactive"},
      {"smiles": "CC(=O)c1ccc(C(=O)N2CCCC(C(=O)c3ccc(Cl)cc3)C2)s1", "note": "(stereo unspecified)", "outcome": "inactive"},
      {"smiles": "COC(=O)C[C@H]1CC[C@@H]2[C@H](COC[C@@H](O)CN2C(=O)Nc2cccc(F)c2)O1", "outcome": "inactive"},
      {"smiles": "COC(=O)c1sc(N)c(C(=O)OC)c1CSc1nnc(-c2ccccc2Cl)n1C", "outcome": "inactive"},
      {"smiles": "O=C(Nc1ccc2c(c1)[C@H]1C[C@@H](CC(=O)N3CCc4ccccc4C3)O[C@H](CO)[C@H]1O2)c1cccnc1", "outcome": "inactive"},
      {"smiles": "CN(C)C(=O)C[C@@H]1C[C@@H]2c3cc(NC(=O)c4cccnc4)ccc3O[C@@H]2[C@@H](CO)O1", "outcome": "inactive"},
      {"smiles": "COc1ccccc1S(=O)(=O)N1CC[C@@H]2[C@H](CO)Nc3ccc(-c4cccc(C#N)c4)cc3[C@@H]21", "outcome": "inactive"},
      {"smiles": "O=C(C1CCOCC1)N1CC[C@@H]2[C@H](CO)Nc3ccc(Br)cc3[C@@H]21", "outcome": "inactive"},
      {"smiles": "CC(=O)c1ccc(N2CCN(c3ncccn3)CC2)c([N+](=O)[O-])c1", "outcome": "inactive"},
      {"smiles": "O=C(Cc1ccccc1)N1CC[C@@H]2[C@H]1c1cc(Br)ccc1N[C@@H]2CO", "outcome": "inactive"},
      {"smiles": "O=C(c1ccc2c(c1)OCO2)N1CC[C@@H]2[C@H](CO)Nc3ccc(-c4ccc(F)cc4)cc3[C@@H]21", "outcome": "inactive"},
      {"smiles": "CCN(CC)S(=O)(=O)c1ccc(NC(=O)c2ccc(Cl)nc2)cc1", "outcome": "inactive"},
      {"smiles": "CC(=O)c1ccc(NC(=O)C2CC(=O)N(Cc3ccccc3)C2)cc1", "note": "(stereo unspecified)", "outcome": "inactive"},
      {"smiles": "CC(=O)c1ccc(N2CCN(C(=O)c3ccc4c(c3)OCO4)CC2)cc1", "outcome": "inactive"},
      {"smiles": "C/C=C/c1ccc2c(c1)O[C@@H](CN(C)C(=O)Nc1ccccc1)[C@H](C)CN([C@H](C)CO)S2(=O)=O", "outcome": "inactive"},
      {"smiles": "COc1ccc(NC(=O)c2cnc(C)cn2)cc1-n1cnnn1", "outcome": "inactive"},
      {"smiles": "CN1CCCC1CCOC(C)(c1ccccc1)c1ccc(Cl)cc1", "note": "(stereo unspecified)", "outcome": "inactive"},
      {"smiles": "CCOc1ccc(-n2c(SCC(N)=O)nc3c(c2=O)SCC3)cc1", "outcome": "inactive"},
      {"smiles": "O=C(C[C@@H]1C[C@@H]2c3cc(NC(=O)c4cccnc4)ccc3O[C@@H]2[C@@H](CO)O1)NCc1cccc(F)c1", "outcome": "inactive"},
      {"smiles": "Cn1c(=O)c2c(nc(OCc3cccnc3)n2Cc2ccccc2)n(C)c1=O", "outcome": "inactive"},
      {"smiles": "CCC(CO)Oc1cc(NC(=O)c2cccc(F)c2)c2ncn(C(C)C)c2c1", "note": "(stereo unspecified)", "outcome": "inactive"},
      {"smiles": "Cc1ccc(NCc2nnc(SCC(=O)N3CCc4ccccc43)n2C)cc1", "outcome": "inactive"},
      {"smiles": "CC(=O)N1CC[C@@H]2[C@@H](CO)N(C)c3ccc(-c4cccc(F)c4)cc3[C@@H]21", "outcome": "inactive"},
      {"smiles": "O=C(c1ccc(S(=O)(=O)Nc2ccccc2F)cc1)N1CCN(c2ccccc2O)CC1", "outcome": "inactive"}
    ]}
  ]
}
